# Rac1 wt modul: modulators of human Rac1 wildtype GTP binding | P63000 | GST-Rac1 beads, fluorescent GTP binding, flow cytometry; actives lie on both sides; 0 = cold GTP competed, 100 = untreated | GTP binding activity (% of control), % at 10 µM | 190,000 tested, 0.27% active;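 active means GTP binding activity at least 20 points away from the 100% control level, either lower or higher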
# Rab7 wt GTP bind: modulators of GTP binding to dog Rab7 wildtype GTPase; GST-Rab7 beads, fluorescent GTP binding, flow cytometry; actives lie on both sides; untreated = 100%, excess cold GTP = 0%; GTP binding activity (percent of control), % at 10 µM; 190,000 tested, 0.055% active; AID 758;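 active means fluorescent GTP binding to Rab7 beads changed by at least 20 points from the 100% baseline, either direction, mostly lower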;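 further: median green fluorescence of bound Bodipy-FL-GTP per Rab7 bead population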
# HRas wt GTP: changes GTP binding to wildtype human HRas | GST-Ras wt beads, Bodipy-FL-GTP binding, flow cytometry; actives lie on both sides | GTP binding activity, % at 10 µM | 190,000 tested, 0.14% active;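 active means GTP binding activity at least 20% away from the 100% baseline, either lowered as inhibitor or raised as activator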;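 further: 0% = unlabeled GTP competition control and 100% = no-compound control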
# Target sequence (P01112 whole entry, looked up): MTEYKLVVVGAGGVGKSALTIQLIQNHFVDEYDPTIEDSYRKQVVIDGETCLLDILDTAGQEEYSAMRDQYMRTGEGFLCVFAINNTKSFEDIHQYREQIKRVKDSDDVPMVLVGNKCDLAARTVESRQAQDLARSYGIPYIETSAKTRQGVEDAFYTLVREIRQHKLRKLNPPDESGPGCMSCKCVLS
# Rac1 mut GTP: modulators of GTP binding to human Rac1 activated mutant; GST-Rac1 activated beads, fluorescent GTP binding, flow cytometry; actives lie on both sides; 100% means binding = to untreated wells; percent activity (GTP binding), % at 10 µM; P63000; 190,000 tested, 0.11% active;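 active means GTP binding at least 20 percentage points away from the 100% baseline, in either direction, so actives lie on both sides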
# Cdc42 wt: changes GTP binding to wildtype human Cdc42. P60953. GST-Cdc42 beads, Bodipy-GTP binding, flow cytometry; actives lie on both sides. percent activity (GTP binding), % at 10 µM. 190,000 tested, 0.2% active. AID 761;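 active means percent activity GTP binding at least 20 points away from the 100% baseline, either down as inhibitor or up as activator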;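 further: median bead fluorescence of bound Bodipy-FL-GTP at 100 nM; 0% = excess unlabeled GTP control and 100% = no compound control; below 100% means less GTP binding so inhibitor and above means activator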
# Target sequence (P60953 whole entry, looked up): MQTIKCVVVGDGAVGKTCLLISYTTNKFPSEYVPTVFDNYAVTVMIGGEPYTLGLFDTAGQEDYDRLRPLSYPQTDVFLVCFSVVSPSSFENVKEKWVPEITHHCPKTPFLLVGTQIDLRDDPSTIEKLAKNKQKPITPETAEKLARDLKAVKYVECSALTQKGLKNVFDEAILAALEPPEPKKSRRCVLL
# Rab2A wt mod: changes GTP binding to wildtype dog Rab2A, up or down. P61105. 190,000 tested, 0.19% active. GST-Rab2 wt beads, Bodipy-GTP binding, flow cytometry. GTP binding activity, % at 10 µM. AID 760;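 active means GTP binding activity at least 20 points away from 100%, either lowered or raised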;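 further: 0% = beads with excess unlabeled GTP and 100% = no-compound control corrected for plate trend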
# The depositor's hits bear a star; [ ] = dose if it differs, or a comment. The list is not random: actives were taken first. Their share in the collection is about 0.38%.
SMILES,Rac1 wt modul,Rab7 wt GTP bind,HRas wt GTP,Rac1 mut GTP,Cdc42 wt,Rab2A wt mod
Cc1cc(C)n2nc(SCCOc3ccccc3F)nc2n1,74*,92,71*,84,66*,71*
COCc1cc(C)nc(N/N=C/c2ccc(-c3ccc(C(=O)O)c(Cl)c3)o2)c1C#N,67*,97,78*,86,73*,77*
COc1cc(/C=N/Nc2nncn2/N=C/c2ccc(O)c(OC)c2)ccc1O,75*,91,76*,86,77*,79*
S=C(NCc1ccccc1)N1CCn2cccc2C1c1cccnc1 (stereo not drawn),97,97,98,95,98,96
Cc1nnc2ccc(-c3cccc(NC(=O)c4ccc(Br)o4)c3)nn12,79*,91,86,90,88,86
Cn1ccc(C(=O)N2CCCc3ccccc32)n1,99,102,97,100,100,99
COc1ccc(-c2cc(C#N)nc(N3CCN(C)CC3)n2)cc1,107,98,101,101,102,103
O=C(N/N=C/c1ccc([N+](=O)[O-])o1)c1cn(-c2ccccc2)nc1-c1ccccc1,82,96,85,92,89,83
COc1ccc2c(C)cc3nncn3c2c1,79*,88,81,87,89,89
Cc1ccc(/C=C2\SC(=S)N(C(Cc3ccccc3)C(=O)O)C2=O)cc1 (stereo not drawn),83,92,85,80,82,79*
O=C(/C=C/c1cccc([N+](=O)[O-])c1)OCC(=O)c1ccccc1,106,98,101,96,96,94
COc1ccc(C2CC(c3ccccc3)=NN2c2ccc(S(N)(=O)=O)cc2)cc1 (stereo not drawn),98,104,99,94,78*,97
O=C(O)c1ccc(CNCc2ccc(F)cc2)cc1,83,94,86,80,79*,85
Cc1nc2c(C)cccn2c1C(=O)c1ccccc1,94,100,95,98,96,97
Cc1ccc(NS(=O)(=O)c2cc(NC(=O)c3ccc4c(c3)NC(=O)CS4)ccc2Cl)c(C)c1,110,113,116,102,113,129*[activator]
CCOC(=O)c1sc(NC(=O)CSc2nnnn2-c2ccccc2)c(C(=O)OCC)c1C,99,103,102,98,104,101
C/C=C/c1ccccc1OCc1ccc(C(=O)O)o1,194*[activator],134*[activator],145*[activator],146*[activator],161*[activator],149*[activator]
Nc1nonc1C(=O)NCCN=Cc1ccccc1O,105,99,104,101,106,103
COc1cccc(/C=N/n2c(N)c(S(=O)(=O)c3cccs3)c3nc4ccccc4nc32)c1OC,88,91,84,89,81,85
Cc1ccc(-n2[nH]c(C)c(C=Nc3ccc(Br)cn3)c2=O)cc1,101,105,98,95,100,97
CCCCOC(=O)CSC(=S)N(C)Cc1cccs1,100,100,103,101,102,104
O=C(NCCN1CCCCCC1)C1CC(=O)N(CCc2ccccc2)C1 (stereo not drawn),94,98,96,94,94,98
Cc1ccc(/C(N)=N/OC(=O)CCC2CCCCC2)cc1,133*[activator],96,109,107,102,114
CCCc1nnc2c(N(C)S(=O)(=O)c3ccc(C)cc3)nc3ccccc3n12,104,101,101,101,101,97
COc1cc2cc(CN(Cc3cccnc3)C(=O)NCc3ccccc3)c(=O)[nH]c2cc1OC,100,101,100,99,98,99
SMILES,Rac1 wt modul,Rab7 wt GTP bind,HRas wt GTP,Rac1 mut GTP,Cdc42 wt,Rab2A wt mod
COc1cc2[nH]c(=S)nc(NC3CCCC3)c2cc1OC,51*,74*,60*,70*,58*,60*
O=C(NNC1OC(CO)C(O)C(O)C1O)c1cccnc1 (stereo not drawn),98,99,99,97,96,99
O=[N+]([O-])c1ccccc1/C=C/C=N/n1c(-c2ccco2)n[nH]c1=S,77*,84,80,75*,76*,82
COCCn1c(=S)[nH]c2cc(C(=O)N3CCc4ccccc4C3)ccc2c1=O,124*[activator],103,102,95,104,103
O=C(NCC(c1cccnc1)N1CCN(c2ccc(F)cc2)CC1)c1ccc(F)cc1 (stereo not drawn),90,95,95,92,97,91
COc1ccc(CC(=O)NNC(=O)c2ccc(NC(C)=O)cc2)cc1,95,95,93,97,95,94
CC(Cc1c[nH]c2ccccc12)C(=O)O (stereo not drawn),92,92,90,89,91,90
CC(=O)Nc1ccc(NC(=O)CCn2nnc3ccccc32)cc1,102,39*,32*,101,86,35*
COC(=O)c1cccc(NC(=O)c2nn(C)c(=O)c3ccccc23)c1,72*,92,77*,81,73*,79*
COc1cccc(C2CC(c3ccccc3)Nc3ncnn32)c1 (stereo not drawn),123*[activator],98,103,102,113,106
COc1cccc2c(SCC(=O)N/N=C/c3ccc(O)cc3O)cc(C)nc12,66*,85,72*,83,66*,66*
Cc1ccc(N=Nc2c(N)[nH]n3c(=O)cc(-c4ccccc4)nc23)cc1,79*,83,85,77*,79*,78*
COc1ccc(C)cc1-n1nnnc1SCc1cn2ccsc2n1,105,103,100,99,99,100
CC(=O)Nc1ccc(/C=N/NC(=O)CCN2CCN(c3ccccc3)CC2)cc1,74*,88,79*,87,76*,75*
O=C(Cn1cnc2c(nnn2Cc2ccccc2)c1=O)NCC1CCCO1 (stereo not drawn),110,101,104,99,104,102
Cc1ccc([N+](=O)[O-])cc1-c1ccc(/C=C(\C#N)c2[nH]nc(N)c2C#N)o1,79*,87,80,88,88,82
CC(=O)NC12CC3CC(C1)CC(C(=O)OCC(=O)c1ccc4c(c1)OCCO4)(C3)C2,101,98,102,100,104,102
Cc1ccc(S(=O)(=O)Cc2ccc(C(=O)N3CCN(c4cc(C)ccc4C)CC3)o2)cc1,80,84,87,77*,81,80
COc1cc2[nH]c(=O)n(CCC(=O)NCCC(C)C)c(=O)c2cc1OC,107,101,101,98,103,100
COc1cc(NC2c3ccccc3C(=O)N2c2ccc(C)cn2)cc(OC)c1OC (stereo not drawn),107,101,102,101,105,100
